Laboratory results published in PubChem BioAssay AID2585 (National Center for Advancing Translational Sciences (NCATS), 2010).
Some of the results follow. Inconclusive results are not listed. Unmarked numbers belong to inactive results. Calls of active or inactive are those of the source. The call rests on the fitted dose curve; in most records, active means well fitted inhibition curve with a large enough effect; inconclusive means small, poorly fitted or top-dose-only effect; inactive means no such curve, though single readings can be large or run the other way.

target: RecQ-like DNA helicase BLM (Homo sapiens) (UniProt P54132); test: qHTS Confirmation Assay for Inhibitors of Bloom's syndrome helicase (BLM); settings: BLM DNA unwinding, fluorescence quenching, biochemical; further: nearly all actives have a fitted effect of over 45% in size
Source text: Survival of cells and the faithful propagation of the genome depend on elaborate mechanisms of detecting and repairing DNA damage. Treatment of advanced cancer relies on radiation therapy or chemotherapy, which kill cancer cells by causing extensive DNA damage. It is often found, that cancer cells develop resistance to therapy through enhanced activity of DNA repair functions; this has led to an increased interest in developing drugs that interfere with DNA repair, which could sensitize cancer cells to conventional therapy. This validation qHTS assay pertains to human BLM, which is important in resolving abnormal DNA structures formed during replication or homologous recombination. Shutting down the expression of BLM leads to chromosomal instability and higher radiation sensitivity in cultured cells. The validation assay was a fluorescence quenching based kinetic qHTS for BLM Helicase DNA unwinding. The activity was measured as ATP-dependent separation of a 20-bp DNA duplex extended by 30-nt single-stranded tails (forked duplex). The forked DNA substrate was tagged with rhodamine fluorophore (carboxytetramethyl rhodamine, TAMRA) and BHQ-2 (Black Hole Quencher 2) dark quencher. Strand separation results in an increase in the fluorescence of TAMRA (excitation 525 nm, emission 598 nm). This substrate construct operates in a red-shifted region where very few compound library members have been noted to fluoresce (PubChem AIDs 593 and 594). An additional feature of the assay is the inclusion of 2.5 ug/ml poly (dIdC), to reduce interference by compounds such as DNA intercalators, a major source of false inhibitors. Assay Providers: Ian Hickson, University of Oxford Opher Gileadi, Structural Genomics Consortium, University of Oxford Screening Center PI: Austin, C.P. Screening Center: NIH Chemical Genomics Center [NCGC]
Three uL of reaction buffer (25 mM Tris-HCl (pH 8.0), 5 mM NaCl, 2 mM MgCl2, 1mM DTT, 0.01% Tween- 20, and 2.5 ug/ml poly(dI-dC), including enzyme (50 nM BLM), were dispensed into a 1536-well Greiner black assay plate via solenoid-valve based nanoliter dispensers. Compounds (23 nl each in columns 5-48) and control (23 nl each in column 2 as dose-response) were transferred via a Kalypsys pintool equipped with a 1536-pin array. The plates were incubated for 15 min at room temperature, and then 1 ul of substrates (200 nM DNA and 2 mM ATP, final concentrations) was added to start the reaction. The plate was transferred into a ViewLux high-throughput CCD imager where the reaction progress was measured in a discontinuous kinetic mode (two reads spaced 2 hours apart, with intermediate room temperature incubation of the covered assay plate) by using standard red-fluorescence optics (excitation filter 525 nm, emission filter 598 nm). Enzyme-free and vehicle (DMSO) controls were included for signal normalization.
On the % scale 0 is the no-effect control and ±100 the full control effect; potency means the concentration at half of the fitted maximal effect.

RecQ-like DNA helicase BLM (Homo sapiens), sequence (P54132 whole entry, looked up): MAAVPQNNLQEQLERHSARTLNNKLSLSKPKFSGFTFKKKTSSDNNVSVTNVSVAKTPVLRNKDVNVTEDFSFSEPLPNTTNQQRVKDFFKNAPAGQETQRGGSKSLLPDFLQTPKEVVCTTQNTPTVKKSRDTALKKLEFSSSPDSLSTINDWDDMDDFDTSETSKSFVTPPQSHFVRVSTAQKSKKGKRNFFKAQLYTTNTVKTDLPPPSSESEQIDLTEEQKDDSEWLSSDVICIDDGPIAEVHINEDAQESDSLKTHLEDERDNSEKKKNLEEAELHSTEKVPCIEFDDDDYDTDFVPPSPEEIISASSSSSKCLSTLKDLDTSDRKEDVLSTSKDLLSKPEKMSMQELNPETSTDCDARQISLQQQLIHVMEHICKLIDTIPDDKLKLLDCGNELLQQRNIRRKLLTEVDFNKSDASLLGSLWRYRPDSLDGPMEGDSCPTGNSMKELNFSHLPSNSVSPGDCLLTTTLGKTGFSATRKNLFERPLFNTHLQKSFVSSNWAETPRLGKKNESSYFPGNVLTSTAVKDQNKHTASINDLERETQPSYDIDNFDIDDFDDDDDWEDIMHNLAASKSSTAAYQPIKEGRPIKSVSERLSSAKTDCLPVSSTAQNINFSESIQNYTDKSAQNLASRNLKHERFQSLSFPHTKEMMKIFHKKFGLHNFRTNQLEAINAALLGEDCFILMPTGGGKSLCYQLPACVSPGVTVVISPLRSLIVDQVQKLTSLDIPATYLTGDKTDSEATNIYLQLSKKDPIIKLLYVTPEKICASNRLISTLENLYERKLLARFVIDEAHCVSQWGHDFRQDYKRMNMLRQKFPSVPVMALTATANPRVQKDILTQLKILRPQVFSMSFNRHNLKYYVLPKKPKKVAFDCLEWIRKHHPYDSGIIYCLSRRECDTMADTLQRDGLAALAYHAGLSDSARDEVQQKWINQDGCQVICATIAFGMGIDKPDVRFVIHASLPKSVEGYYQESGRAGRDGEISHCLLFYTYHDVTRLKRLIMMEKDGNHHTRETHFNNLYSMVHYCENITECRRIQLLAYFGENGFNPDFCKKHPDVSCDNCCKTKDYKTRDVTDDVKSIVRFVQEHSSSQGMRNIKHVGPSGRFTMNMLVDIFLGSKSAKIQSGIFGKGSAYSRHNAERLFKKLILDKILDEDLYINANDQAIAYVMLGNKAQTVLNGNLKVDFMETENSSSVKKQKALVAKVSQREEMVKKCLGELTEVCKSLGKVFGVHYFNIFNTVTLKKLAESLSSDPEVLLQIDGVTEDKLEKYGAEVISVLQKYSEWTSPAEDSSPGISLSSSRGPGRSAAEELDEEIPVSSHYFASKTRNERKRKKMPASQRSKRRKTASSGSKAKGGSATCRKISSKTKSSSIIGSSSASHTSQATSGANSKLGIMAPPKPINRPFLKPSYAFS

Structure (SMILES) | Potency | max response, negative = inhibition [%]
Cc1ccc(-c2nc(SCc3ccc(Br)cc3)n3[nH]c(=O)cc3n2)cc1 | 11.5 µM (active) | 
C=C1c2cccc(OC)c2O[C@H](C(=O)OCC)[C@@H]1CCCCCC |  | -13.8
CS(=O)(=O)c1ccc2nc(NC(=O)c3ccc(Cl)nc3)sc2c1 |  | 0.0289
CC(C)(O)c1ccccc1CC[C@H](SCC1(CC(=O)O)CC1)c1cccc(/C=C/c2ccc3ccc(Cl)cc3n2)c1 | 54.1 µM (active) | 
CN(C(=O)COC(=O)c1cc(-c2ccco2)nc2ccccc12)C1CCS(=O)(=O)C1 (configuration not stated) | 18.2 µM (active) | 
Oc1ccc(N=Cc2sc3ccccc3c2Cl)cc1 |  | -10.8
COc1ccc(-c2nc3c(c(SCC(=O)Nc4ccc(C(=O)O)cc4)n2)Cc2ccccc2O3)cc1 | 5.13 µM (active) | 
